# Bioassay records: PubChem, National Center for Advancing Translational Sciences (NCATS)
# Most compounds without a hit are left out; they make up all but 0.88% or so of the library.
# CtBP-E1A inh – CtBP/E1A binding inhibition; AlphaScreen GST-E1A/His-CtBP binding, 1536-well; stronger effect = lower value; activity change, % (concentration not given with the values); hit rate 0.49% among 340,000; note: % is set by controls: 0 for no effect and ±100 for the full control effect
#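 In 5 uL wells, 23 nL compound meets equimolar GST-E1A and His-CtBP (5X stock 125 nM each) for 2 h, 37 °C. Beads (5X, 50 ug/mL) then 1 h, 37 °C, dark.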
# Glioma ERSR ind – inducers of ER stress response in human glioma cells | U87-MG GRP78 promoter luciferase reporter, 16 h | Potency, µM, for the others: at the top dose activation, most hits filed as activators | hit rate 0.02% among 420,000 | AID 602332; active = well fitted curve in the direction sought with a large enough effect; inconclusive = small, poorly fitted or top-dose-only effect, or another doubt; inactive = no such curve, though single readings can be large; an effect the other way counts as inactive or inconclusive; note: potency is the fitted concentration of half-maximal effect; series mostly up to about 76 µM; % of control where 0% means no effect; nearly all actives have a fitted effect of over 35% in size
#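 Stably transfected U87-MG glioma cells carrying a GRP78-based luciferase sensor; 16 h compound incubation. Luminescence end-point read 10 min after Bright-Glo addition at room temperature.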
# Six1-Eya2 blk – blocks human Six1 binding to Eya2; AlphaScreen GST-Six1/His-Eya2 binding, biochemical; stronger effect = lower value; activity change, % (concentration not given with the values); hit rate 0.56% among 360,000; AID 651725; note: % is set by controls: 0 for no effect and ±100 for the full control effect
#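 GST-Six1 + His-Eya2 (5X stock: 250/500 nM); Tris pH 8.0, 300 mM NaCl, 0.05% BSA, 0.02% Tween 20; GSH donor/Ni acceptor beads; 1 h 37 °C dark; AlphaScreen readout.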
# RGS4 inh – blocks human RGS4-accelerated GTP hydrolysis; P49798; Transcreener GDP fluorescence polarization, RGS4-accelerated GTP hydrolysis; Potency, µM (doses to about 114 µM), inactives show at the top dose activity change, negative = inhibition, actives largely listed as inhibitors; hit rate 0.039% among 390,000; active = well fitted curve in the direction sought with a large enough effect; inconclusive = small, poorly fitted or top-dose-only effect, or another doubt; inactive = no such curve, though single readings can be large; an effect the other way counts as inactive or inconclusive; note: potency is the fitted concentration of half-maximal effect; % is set by controls: 0 for no effect and ±100 for the full control effect; nearly all actives have a fitted effect of over 75% in size
# Target sequence (P49798 whole entry, looked up): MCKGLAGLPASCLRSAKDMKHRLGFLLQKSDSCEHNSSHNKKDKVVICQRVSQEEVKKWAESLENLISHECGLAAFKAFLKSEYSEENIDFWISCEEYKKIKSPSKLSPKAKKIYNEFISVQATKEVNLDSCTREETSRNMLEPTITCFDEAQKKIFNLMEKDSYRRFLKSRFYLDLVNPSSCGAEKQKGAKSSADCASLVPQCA
#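 MLSMR compounds (23 nl, pin-transferred) preincubated 10 min at room temperature with a 500nM (2x) first reagent, then RGS4 at 900nM (2x) plus Transcreener GDP mix added; fluorescence polarization (620/688 nm) read before and after 90 min at 30 °C.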
# pAkt inh – Akt phosphorylation inhibition. Neuro2A IGF-stimulated pAkt S473 HTRF, 20 min; stronger effect = lower value. activity change, % for hits at 50 µM. hit rate 0.32% among 360,000. AID 651550; in the data active = activity change below about -80%; inconclusive = mostly about -51% to -80%; note: % is set by controls: 0 for no effect and ±100 for the full control effect
#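 Neuro2A cells in DMEM with 0.5% FBS, overnight at 37 deg C, given compound at single 50 µM final, then IGF (6 nM final) for 20 min at 37 deg C. Lysed; phospho-Akt Ser473 by HTRF after 24 h, 665/615 ratio.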
# The depositor's hits bear a star; i = inactive; ? = inconclusive; · = no result shown; ! = not active in a repeat; [ ] = dose if it differs, or a comment. Cut-off read from the data, not from the text of the source, unless noted: active = activity change below about -65%; inconclusive = mostly about -30% to -63%; inactive = weaker than that.
SMILES,CtBP-E1A inh,Glioma ERSR ind,Six1-Eya2 blk,RGS4 inh,pAkt inh
O=C(CSc1nnc(CNC(=O)c2ccc(F)cc2)o1)NCc1ccccc1,4,-3%,0,7%,i
O=[N+]([O-])c1ccc(Sc2cccc[n+]2[O-])c2nonc12,-68*,-13%,-68*,-117%,i
COC(=O)C1=C(C)NC(C)=C(C(=O)OC)C1C1CC=CCC1 (stereo not given),1,-3%,-1,-5%,-130%*
CCOc1ccc(/C=C/C(=O)Oc2ccccc2)cc1,-22,-1%,1,13%,i
CSc1ccccc1-c1n[nH]c(=S)o1,-30,0%,7,?,i
Cc1ccc(S(=O)(=O)N2CCN(c3cc(-c4cccs4)nc4ccccc34)CC2)cc1,·,-3%,·,15%,·
O=C(O[C@H]1[C@H](Cc2ccccc2)NS(=O)(=O)[C@H]2C[C@@H]3C=C[C@]12O3)c1ccccc1Br,·,-1%,·,·,·
CCOC(=O)Cn1c(=O)oc2cc(S(=O)(=O)N(C)Cc3ccccc3)ccc21,2,-4%,4,-40%[56.9 µM],i
CC12CCC(C(=O)N/N=C/c3ccc(O)cc3O)(OC1=O)C2(C)C (stereo not given),-88*,-3%,-68*,-15%,i
Cc1c(C(=O)NCc2ccc3c(c2)OCO3)oc2ccc(S(=O)(=O)N3CCCCCC3)cc12,-1,-3%,-7,6%,-112%*
NC[C@@H]1O[C@@H](O[C@H]2[C@@H](O)[C@H](O[C@@H]3[C@@H](O)[C@@H](N)C[C@H](N)[C@H]3O[C@H]3O[C@H](CN)[C@@H](O)[C@@H](O)[C@H]3N)O[C@H]2CO)[C@H](N)[C@@H](O)[C@@H]1O,·,-3%,·,·,·
CCS(=O)(=O)c1ccc(-c2csc(-c3ccc(Cl)cc3)n2)c(Cl)c1Cl,8,5%,0,2%,i
CCOc1cccc(/C=N/NC(=O)c2cc(-c3cccn3C)n[nH]2)c1O,-85*,-1%,-87*,-32%,i
O=C(CNC(=O)c1ccc2c(c1)OCCO2)N/N=C/c1ccc(O)cc1O,-90*,-6%,-77*,-14%,i
COc1cccc(/C=N/NC(=O)c2[nH]c(C)c(C(=O)N/N=C/c3cccc(OC)c3O)c2C)c1O,-1,-5%,-92*,?,i
O=C(CSc1ccc(-c2ccccn2)nn1)Nc1nccs1,?,4%,?,2%,i
CCOC(=O)Cc1nnc(NC(=O)C(CC)Sc2nnc3c4ccccc4n(C)c3n2)s1 (stereo not given),-71*,-1%,?,19%,i
CCCOC(=O)c1ccc(NC(=O)C2CCCO2)cc1 (stereo not given),3,0%,6,-25%,-119%*
CC(=NNC(=O)c1ccncc1)c1ccccc1O,-75*,1%,-71*,-5%,i
O=C(CSc1ccc2nnc(-c3cccnc3)n2n1)Nc1ccccc1F,?,-1%,?,·,i
C=CCN(CC=C)Cc1ccc(C(=O)OC)o1,3,-3%,-6,-18%,-110%*
O=C(NCc1ccccc1)N1CCC(n2cnc3cc(F)ccc32)CC1,6,-2%,1,12%,-112%*
CCCCC/C=C\C/C=C\C/C=C\C/C=C\CCCCCC(=O)O,·,-2%,·,460%[56.9 µM],·
Cc1cc(C(=O)N/N=C/c2cc(Cl)cc([N+](=O)[O-])c2O)n[nH]1,-81*,11%,?,-5%,i
Cc1ccc(NC(=O)COC(=O)C2CCC(=O)N2)c(S(=O)(=O)N2CCOCC2)c1 (stereo not given),-1,-5%,8,43%,-114%*
SMILES,CtBP-E1A inh,Glioma ERSR ind,Six1-Eya2 blk,RGS4 inh,pAkt inh
COCc1ccc(O)c2ncccc12,-95*,-2%,-91*,-32%,i
COc1cccc(NC(=O)/C=C/c2ccc([N+](=O)[O-])cc2)c1,-22,5%,-18,-24%,i
COc1ccc(N=Nc2ccc(O)c3ncccc23)cc1,·,0%,-86*,-40%,i
COc1ccc(-n2c(=O)c3ccccc3n(CC(=O)NC3CCCC3)c2=O)cc1,4,-1%,13,-24%,-105%*
CN1CCN(CCCN2c3ccccc3Sc3ccc(C(F)(F)F)cc32)CC1,15,-9%,-15,19µM*!,i
CCOc1ccc(S(=O)(=O)N2CCN(CC)CC2)cc1NC(=O)c1ccccc1F,?,0%,?,7%,i
COC(=O)C(O)(CC(=O)Nc1ccccc1OC)C(F)(F)F (stereo not given),5,-3%,0,0%,-99%*
O=C(COc1cccc2cccnc12)N/N=C/c1ccccc1O,-25,-4%,-18,-47%,i
COc1cccc(-c2cc(NC=O)c3ncc(-c4cc(OC)c(OC)c(OC)c4)n3c2)c1,?,-4%,-15,·,i
Nc1c(C(=O)O)ccc2c1C(=O)c1ccccc1C2=O,?,4%,-28,-22%,i
COc1ccc(C(=O)N=c2nc(-c3ccccc3)n(-c3ccccc3)s2)cc1,·,-4%,·,25%,·
CN(C)c1ccc(Cc2ccc(N(C)C)cc2)cc1,·,4%,-92*,-6%,i
O=c1[nH]n(-c2ccccc2)c(=O)c2ccccc12,1,5%,8,16%,i
Cc1cc[n+](CC#N)cc1,·,-2%,·,·,·
Cc1c(CN2CCOc3ccc(C(C)(O)COc4ccccc4)cc3C2)cnn1C (stereo not given),·,-2%,·,·,·
CCCC(=O)O[C@]1(C(=O)COC(=O)CC)[C@@H](C)C[C@H]2[C@@H]3CCC4=CC(=O)C=C[C@@]4(C)[C@@]3(F)[C@H](O)C[C@@]21C,·,-3%,·,·,·
Cc1cc(C(=O)N/N=C/c2ccc([N+](=O)[O-])s2)n[nH]1,?,-7%,-9,7%,i
CCOc1ccc(-n2c(SCC(=O)NC(C)CC)nc3n[nH]c(C)c3c2=N)cc1 (stereo not given),?,-5%,-14,-25%,i
Cc1cccc(OCc2nnc(N)s2)c1C,6,-2%,0,0%,-120%*
CSCC[C@H](NC(=O)[C@@H](Cc1ccc(O[S+](=O)([O-])O)cc1)NC(=O)[C@H](N)CC(=O)O)C(=O)NCC(=O)N[C@@H](Cc1c[nH]c2ccccc12)C(=O)N[C@H](CCSC)C(=O)N[C@H](CC(=O)O)C(=O)N[C@@H](Cc1ccccc1)C(N)=O,·,-4%,·,·,·
CSc1nnc(C)c(/C=C/Nc2ccc(C)cc2)n1,-67*,-4%,-14,-42%,i
Cc1ncc(CO)c(/C=N/Nc2ccc(C(F)(F)F)cn2)c1O,-96*,-5%,-75*,?,i
O=C(O)c1ccc(C2CCCCC2)cn1,-85*,-2%,-90*,?,i
Oc1c(Cl)cc(Cl)c(Cl)c1CN1CCOCC1,-17,-2%,-9,-6%,i
CC(C)(C)n1ncc2c(=O)n(Cc3ccccc3SC(F)(F)F)cnc21,·,-3%,·,·,·
COc1ccc(-n2ncc(N(C)n3cccc3)c(Cl)c2=O)cc1,1,-9%,-8,1%,-115%*
Cc1nn(-c2ccccc2)c(N)c1C(O)(C(F)(F)F)C(F)(F)F,9,1%,12,-6%,i
CC1(C)S[C@@H]2C(C(=O)O)NC(=O)N2C1C(=O)O (stereo not given in full),·,-4%,·,·,·
COc1ccc(O)c(/C=N/NC(=O)CN2CCS(=O)(=O)CC2)c1,-71*,5%,?,13%,i
